Assay outcomes deposited in PubChem BioAssay by National Center for Advancing Translational Sciences (NCATS).
The entries come from a sample that favours hits as a whole.
Pf Dd2 inh – Plasmodium falciparum Dd2 growth inhibition. P. falciparum Dd2 growth, SYBR Green, 72 h. Potency, µM (top dose mostly 28.9 µM), for the others: top-dose activity, negative = inhibition, actives largely listed as inhibitors. 120,000 compounds, 4.3% hits. AID 1347417; active = well fitted inhibition curve with a large enough effect;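 also: plate controls were DMSO vehicle for no effect and reference drug for full effect; nearly all actives have a fitted effect of over 65% in size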
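Infected erythrocytes (Dd2, 0.3% parasitemia, 2.5% hematocrit final) are added to compound in RPMI-1640/Albumax II medium, grown 72 h at 37C in low oxygen, then lysed with saponin/Triton-X containing SYBR Green and read by fluorescence.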
Numbers without * were called inactive; [ ] = remark or other dose. Potency is read from the fitted curve at half-maximal effect.

COc1ccc(NC(=O)Cn2cc(S(=O)(=O)N3CCN(c4ccccc4F)CC3)c3ccccc3c2=O)cc1Cl was read as Pf Dd2 inh 13µM*.
Screening O=C(CC1CCN(S(=O)(=O)c2cccc(F)c2)C1)NCc1ccccc1 (stereo unspecified) returned Pf Dd2 inh -6%.
CCNC(=O)N1CCCN(C)c2ccccc21 was read as Pf Dd2 inh 6%.
For Cc1ccc(C(=O)N2CCCN(S(C)(=O)=O)C(c3ccccc3)CC(=O)NCC2)cn1 (stereo unspecified) the results were Pf Dd2 inh -9%.
Screening COc1ccccc1C(=O)NC[C@@H]1C=C(C)[C@H](CC(=O)NCc2ccccn2)C[C@H]1C(C)C returned Pf Dd2 inh inactive.
Screening O=C(C[C@@H]1CCNC[C@@H]1Cc1cc(CN2CCCCC2)on1)NCc1cccs1 returned Pf Dd2 inh -16%[44.1 µM].
`CC(=O)Nc1ccc(CN2C(=O)OC3(CCN(Cc4ccccc4)CC3)C2(C)c2ccccc2)cc1` (stereo unspecified) gave Pf Dd2 inh -19%.
For NCc1cccc(-c2cccc(Cl)c2)c1 the results were Pf Dd2 inh 13µM*.
`CN(C1CCCCC1)S(=O)(=O)c1ccc2c(c1)c(=O)c(C(=O)NCc1ccc(F)cc1)cn2C` gave Pf Dd2 inh 30%.
Screening CCOc1ccccc1NC(=O)Nc1ccc2nc(N3CCN(C)CC3)cc(C)c2c1 returned Pf Dd2 inh 0.45µM*.
`CC(C)N(Cc1ccccc1)Cc1nnc2cc(-c3nc(-c4ccccc4)no3)ccn12` gave Pf Dd2 inh inactive.
For CCOCCCNC(=O)c1cc2c(=O)n(C)c3ccccc3c2n1C the results were Pf Dd2 inh 8%.
Screening CN1C(=O)CCc2cc(NC(=O)Cc3ccccc3Cl)ccc21 returned Pf Dd2 inh -10%.
For Cc1cccc(OCC(=O)N2CCC[C@H]2c2nc(-c3ccc(F)cc3)no2)c1 the results were Pf Dd2 inh 52%.
CCNc1ncnc2sc3c(c12)CCN(Cc1ccc[nH]1)C3 was read as Pf Dd2 inh 1µM*.
For O=c1cc(-c2ccccc2)nc(SCc2nc(-c3ccc(Cl)cc3)no2)[nH]1 the results were Pf Dd2 inh 20%.
CCOC(=O)c1c(C)[nH]c(CCC(=O)NCCCN2CCN(c3ccccc3F)CC2)c1C was read as Pf Dd2 inh 11µM*.
CC(=O)Nc1ccc(C(=O)N2CCC3(CC2)N=C(c2ccc(Cl)cc2)NO3)cc1 was read as Pf Dd2 inh -27%.
Screening O[C@H]1COCCN(Cc2ccc(OC(F)(F)F)cc2)C1 returned Pf Dd2 inh -16%[44.1 µM].
For CCOc1ccccc1NC(=O)Nc1cc2c(cc1N1CCCCC1)n(CC)c(=O)n2CC the results were Pf Dd2 inh 11µM*.
CCn1cc(C(=O)N[C@@H]2CN(Cc3ccccc3)C[C@H]2CN(C)C)cn1 was read as Pf Dd2 inh inactive.
`CCCCCCN(CCC(=O)NCCOC)C(=O)c1ccoc1` gave Pf Dd2 inh inactive.
For O=C(c1cccc(F)c1)N1CCCC(Nc2ccc(F)cc2)C1 (stereo unspecified) the results were Pf Dd2 inh -5%.
COc1ccc(CNc2nc3ccccc3c3nc(-c4ccccc4)nn23)cc1 was read as Pf Dd2 inh inactive.
Cc1ccsc1CN(C)Cc1c(C)n(C)n(-c2ccccc2)c1=O was read as Pf Dd2 inh 4%.
`CCc1nc(-c2c3n(c(=O)n(CC(=O)Nc4cc(C)on4)c2=O)CCCC3)no1` gave Pf Dd2 inh 44%.
COCCNC(=O)[C@@H](C)C1CC[C@@]2(C)CC[C@H](NC(=O)COc3ccccc3)[C@@H](C)[C@@H]2[C@H]1O (stereo partly specified) was read as Pf Dd2 inh -8%.
COc1ccc(CN2CC[C@H](c3nnc(C)o3)C2)cc1 was read as Pf Dd2 inh 8%[44.1 µM].
CC(C)Cc1nn2c(=O)cc(COC(=O)c3ccc(NC(=O)c4cccs4)cc3)nc2s1 was read as Pf Dd2 inh 50%.
For Cc1ccccc1N1Cc2c(NCCc3ccccc3F)ncnc2N(C)CC1=O the results were Pf Dd2 inh inactive.
COc1ccc(-c2cc3c(=O)n(CCNC(=O)c4ccc(F)cc4)ccn3n2)cc1 was read as Pf Dd2 inh inactive.
Screening CCn1cc(S(=O)(=O)c2ccc(OC)cc2)c(=O)c2cc(F)c(N3CCCCCC3)cc21 returned Pf Dd2 inh -24%.
CC(C)NC(=O)C[C@@H]1O[C@H](CNC(=O)Nc2ccccc2)[C@@H](O)[C@H]1O was read as Pf Dd2 inh 10%[44.1 µM].
`CC(C)c1ccc(C2NC(=O)c3n[nH]c(-c4cccs4)c32)cc1` (stereo unspecified) gave Pf Dd2 inh inactive.
